# What was measured:
# Experiment in all cases: PBM binding z-score (relative to random genomic background probes); higher = stronger binding; sequences stand for … in GC…GCGATTGACAGCGTAGAATGAAGG
# [1] = system: RARb homodimer (NR concentration 270 nM)
# Method in brief: (§1)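 Custom Agilent 4×180K protein-binding microarrays carried double-stranded probes. Their 34-nt variable regions held direct-repeat seeds, single-nucleotide variants, half-site ablations and random human genomic background sequences. Arrays were incubated 1 h with ligand-free nuclear receptor dimers in PBS pH 7.4, 2% milk, 0.02% Triton X-100, 1 mM DTT, 0.2 mg/mL BSA and 0.4 mg/ml salmon testes DNA. Antibodies against each partner (one per run) detected binding, and scanned fluorescence was regression-normalized. Binding z-scores use random background probes as reference.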
# [2] = system: RARg:RXRa (NR concentration 270 nM, RXRa partner concentration 90 nM)
# Method in brief: as §1
# [3] = system: RARg homodimer (NR concentration 270 nM)
# Method in brief: as §1
# [4] = system: RXRa DBDmut IVT, anti-RXR (DBD mutation: RXRa K156A/R161A, NR concentration 90 nM)
# Method in brief: as §1
# [5] = system: RXRa homodimer (NR concentration 180 nM)
# Method in brief: as §1
# [6] = system: THRa:RXRa (NR concentration 90 nM, RXRa partner concentration 90 nM)
# Method in brief: as §1
# [7] = system: THRa homodimer (NR concentration 90 nM)
# Method in brief: as §1
# [8] = system: VDR:RXRa (NR concentration 270 nM, RXRa partner concentration 90 nM)
# Method in brief: as §1
# [9] = system: VDR homodimer (NR concentration 270 nM)
# Method in brief: as §1
Sequence,PBM binding z-score [1],PBM binding z-score [2],PBM binding z-score [3],PBM binding z-score [4],PBM binding z-score [5],PBM binding z-score [6],PBM binding z-score [7],PBM binding z-score [8],PBM binding z-score [9]
GCGACTGGGGCATCATCAGGTTACCATAACTTAA,1.15,0.589,0.679,0.291,0.302,2.31,1.31,0.00777,0.0657
TCATATATGTAAAGGTGAAAGTCGAACGATATGA,1.45,1.45,1.16,0.622,2.19,1.19,-0.594,1.17,0.112
ATACCAAGGTGATCGTGAGGTCTTTGATACTAAC,0.992,0.797,0.392,0.0771,0.435,2.38,1.65,0.526,0.438
GCATATAGGTAATACAAGGTGAATGTCCGATTGT,0.685,0.413,0.66,0.0909,0.689,4.18,0.928,0.106,-0.178
ACTAGTCGGTCAGCTGAGGTCACACACAATTCGG,4.94,4.99,5.76,1.43,4.35,5.27,5.28,5.12,3.97
GCGATTAGTTGAAAGGGCAACCGAATGATTCTCG,1.82,1.14,1,0.582,1.27,0.405,-0.273,0.316,0.184
AATACAGGGTCATCGAAGGCCAGAGTACGCACAG,3.74,5.74,5.31,3.38,6.7,4.62,1.43,5.49,3.66
TCGAGTAGGTTAGTCGGGGCTTTCAGCCAACATA,-0.364,-0.483,-0.728,0.169,-0.346,1.11,-0.892,-0.0861,-0.862
TCTAGCAGGCCAGAGGGTGACTCAAGAGGTACGG,0.225,0.176,-0.109,-0.237,0.486,-0.0515,-0.795,-0.421,-0.534
TATACAGGGTCAAAGGCGAGAGTACGAATGTCGA,3.17,5.39,5.04,2.92,6.67,3.42,0.888,4.59,3.09
CTCGAAAGGTCGTGCTCATGTGAGTATACCAAAC,2.68,4.43,3.69,2.15,5.19,2.45,0.174,3.36,0.995
AGTAAAAGTTCATCTAGGTAACGTAAGATATGCT,3.63,4.68,5.23,4.63,3.77,3.05,0.0912,4.57,4.83
CAAACTAGGTCACAGGTCAAAGTCGAGCCAACCA,4.27,5.97,5.55,2.31,6.18,3.97,2.07,4.33,2.12
AGAACGAGGGGACGCTGAGTTGATAGCAGAGTAG,0.0721,0.0507,0.265,0.401,-0.0794,0.202,-0.233,0.464,1.16
GCGACTGGGGCAAAGCAGGCTACCATAAGGTTGG,0.228,0.143,0.207,-0.628,0.0152,1.59,-0.688,-0.662,-0.862
CCGACTGGGCCAAAGGTTACCATACTCAGTACGA,2.31,2.84,1.45,0.18,3.2,1.56,0.0942,1.21,-0.0479
GCAGACAGGTGAACCGCAGGTAACTCAGGGTGGC,0.366,1.37,0.342,-0.635,1.54,1.76,-0.376,0.332,-0.237
GCATATAGGTAATACAAGGTGTAAGTCCGATTGT,-0.384,-0.0828,0.241,0.314,0.0841,1.3,-0.232,-0.12,-0.121
GCCGCTAGGTCAACTGATGGTCAGCTAAAGCTCG,3.66,5.19,5.22,1.45,2.97,2.97,0.878,1.45,-0.321
GGAACGAGGGCATTCGAGTTGATAGTATGGCGAT,0.948,1.22,1.61,3.39,0.99,3.38,0.0512,4.13,3.37
ATATGTAGGTTATCGGGTCATTCTGTTTGCGCAT,2.91,3.37,2.21,1.77,3.44,3.38,2.96,3.82,3.53
CAAACTAGGTCACAAAGGTCAAAGTCCGTGCGTA,5.75,7.55,8.33,3.46,8.41,4.52,2.58,7.28,6.7
TCTTGTAGATCAACAGGAGGTTAAGATAGATCGA,0.539,1.16,0.391,0.496,1.04,0.854,-0.513,0.488,-0.27
CCTAGCAGGCCAGGGTCATTCAAGCATTTCGCTT,2.54,2.93,1.89,1.62,3.35,2.93,0.719,3.48,2.77

Sequence,PBM binding z-score [1],PBM binding z-score [2],PBM binding z-score [3],PBM binding z-score [4],PBM binding z-score [5],PBM binding z-score [6],PBM binding z-score [7],PBM binding z-score [8],PBM binding z-score [9]
CCTGCTAGGTCATGGTCTGCTAATCTACAGTATG,2.97,3.73,4.43,2.02,2.66,3.17,1.35,1.58,0.439
TAGCCTAGGTCATTGGGACAGTATAGTACGCATC,2.92,3.97,4.51,1.52,3.13,2.95,1.14,2.35,1.44
TAGCTTAGGTCATTCAGGGGCCAGTATAGAAAGC,3.41,6.43,5.18,2.36,3.35,3.72,1.83,3.19,1.69
CCTCGGAGGACAACTGGAGGTCAGAGCTGCCAGA,3.7,4.12,4.11,0.362,2.22,2.7,1.3,2.08,1.48
GATACAGGGTCAGCTATAGGCCAGAGTATGGAAA,2.93,5.42,4.73,1.34,4.02,2.6,0.272,2.46,0.536
TCGAGTTGGTTAGGGGCATTCAGAATGGCGTCGA,0.661,-0.158,-0.398,1.95,0.163,0.835,0.169,1.84,3.32
GCGACTGGGGCAAAGAAGGTTACCATAAGGTTGG,1.92,1.19,1.02,-0.00563,0.942,2.77,0.225,0.733,0.247
TGAATGAGGTTAATGATCAGGGAACGTGGCGTCG,0.436,1.4,1.07,0.589,1.67,1.97,0.6,0.633,0.544
TGGAGTAGGTTAGTCGGGGCATTCAGCCAACATA,1.41,0.219,0.355,-0.608,0.023,1.48,0.985,2.43,1.24
CCCGCTAGGTCAATGGTCAGCTAAAGCAGCTCGC,3.03,3.62,4.76,1.28,2.37,2.27,0.886,1.02,-0.00101
ACAGACAGGTGATGAAGATAACTCAGGCTATCAT,0.036,0.0914,0.567,-0.415,0.164,0.061,-0.111,-0.422,-0.302
CTCGAGAGGTCGGTTGAGGTGAGTATACGGATAA,1.99,2.11,2.3,1.57,2.06,5,1.39,2.59,1.16
ATCTCTAGGTAAAGTTGAGTGAAAGATCGATAGA,-0.112,0.406,0.593,-0.00419,0.495,0.689,-0.246,0.152,0.103
CGTCCAAGGTCTAAGGTCAGTGAAGAGATGACGG,3.66,3.47,4.02,1.14,3.1,3.65,3.24,1.73,1.1
TCTTGTAGATCGAAGGTTAAGAAAGCCGAAGCCT,0.0841,0.243,-0.136,0.423,0.859,0.418,-0.559,0.313,-0.284
ATCTCTAGGTAGAAGTTCAGTGAATCCCGAGGAT,1.2,0.74,0.979,0.251,0.602,0.355,-0.305,0.473,1.28
GCTCGGAGGACAAGGTCAAAGCTTTGTCCGTAGA,3.35,4.56,4.54,1.32,4.4,3.57,2.09,3.38,2.02
AATACAGGGTCACTAGGCCAGAGCAGGTACGAAT,3.36,5.15,5.08,2.67,5.66,3.31,1.07,4.03,2.39
CGTCCAAGGTCAGCAGGACAGTGAAAGCGACGTG,3.89,5.05,6.09,2.33,3.68,3.72,1.9,2.42,0.589
GCTATTAGTTGAAAGGACAACCGAATGATTCTCG,1.25,0.533,1.2,0.922,0.0459,0.487,0.292,-0.113,0.311
AGAACGAAGGCACGCTGAGTTGATAGCAGAGTAG,-0.785,-0.198,0.0507,-0.345,0.0315,-0.717,-1.12,-0.487,-0.212
CGTGAAAGTTCAACTAAGGTAACGTAAAGCACGC,4.13,5.55,6.12,4.76,4.3,5.32,1.64,4.46,3.71
GCTAGTTGGTCTGTAAAAGGTCACACACCGGTCG,5.02,5.01,4.62,0.681,5.65,3.52,1.78,3.94,1.81
TCTATTAGTTGCTTAGGGCAACCGAAACAGCGGA,0.716,0.433,0.547,1.23,0.549,0.996,0.379,0.49,0.236
